A selection: hits, their analogues and other compounds. The true share with any hit is near 7.4%.
Rab9 prom act – qHTS Assay for Rab9 Promoter Activators | Huh7 Rab9 promoter-luciferase reporter, luminescence, 24 h | Potency, µM (series often up to 9.22 µM), most hits filed as activators | actives 2.8% (n = 320,000); also: nearly all actives have a fitted effect of over 60% in size
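Stable Rab9-luc Huh7, 1500 cells/well, 2 h settle; cmpd in DMSO, 24 h, 37 °C/5% CO2; luciferase reagent 10 min RT; luminescence.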
FLuc counter – qHTS profiling assay for firefly luciferase inhibitor/activator using purifed enzyme and Km concentrations of substrates (counterscreen for miR-21 project); Luciferin 4-monooxygenase (Photinus pyralis), P08659; purified FLuc, Km substrates, luminescence inhibition; Potency, µM (doses to about 57.5 µM), usual class: inhibitors; actives 6.9% (n = 360,000); AID 588342, 2011; also: nearly all actives have a fitted effect of over 55% in size
Target sequence (P08659 whole entry, looked up): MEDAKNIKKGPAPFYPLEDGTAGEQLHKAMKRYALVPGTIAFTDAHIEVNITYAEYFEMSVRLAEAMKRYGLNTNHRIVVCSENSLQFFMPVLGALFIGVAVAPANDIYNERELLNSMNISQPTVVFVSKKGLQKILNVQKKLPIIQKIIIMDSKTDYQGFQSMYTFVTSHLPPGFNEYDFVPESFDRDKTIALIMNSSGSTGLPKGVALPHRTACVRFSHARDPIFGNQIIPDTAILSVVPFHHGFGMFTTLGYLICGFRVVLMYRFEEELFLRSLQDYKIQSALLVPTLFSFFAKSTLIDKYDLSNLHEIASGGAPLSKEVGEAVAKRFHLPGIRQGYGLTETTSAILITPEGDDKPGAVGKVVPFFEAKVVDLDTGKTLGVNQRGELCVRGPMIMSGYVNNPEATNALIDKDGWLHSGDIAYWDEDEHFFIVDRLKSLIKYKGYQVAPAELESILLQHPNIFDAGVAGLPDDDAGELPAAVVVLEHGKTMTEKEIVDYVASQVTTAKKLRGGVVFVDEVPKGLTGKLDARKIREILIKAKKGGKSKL
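Biochemical qHTS of compounds, final roughly 60 µM downward over six points, against 10 nM purified firefly luciferase using Km concentrations of substrates (10 uM D-luciferin, 10 uM ATP) in Tris acetate pH 7.5 buffer; luminescence output.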
ELG1 genotoxic – qHTS screen for small molecules that induce genotoxicity in human embryonic kidney (HEK293T) cells expressing luciferase-tagged ELG1. actives 1.3% (n = 330,000). Potency, µM (top dose mostly 46 µM), hits mostly activators. HEK293T ELG1-luciferase reporter, luminescence, 16 h; also: nearly all actives have a fitted effect of over 60% in size
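Luminescence read-out: rising ELG1-luciferase signal, reflecting elevated ELG1 protein under genetic stress, flags genotoxic compounds. Cells were treated for 16 hr at 37 °C before ONE-Glo detection.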
NPC1 promoter act – qHTS Assay for NPC1 Promoter Activators; Huh7 NPC1 promoter luciferase reporter, 24 h; actives 2.4% (n = 320,000); Potency, µM (series often up to 9.22 µM), hits mostly activators; also: nearly all actives have a fitted effect of over 60% in size
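Compounds in DMSO were transferred onto Huh7 NPC1-luciferase reporter cells pre-incubated 2 h; after 24 h at 37 °C, Amplite reagent was dispensed and luminescence recorded 10 min later.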
SMN2 splice enh – qHTS Assay for Enhancers of SMN2 Splice Variant Expression | Potency, µM (series often up to 46.1 µM), hits mostly activators | actives 2.8% (n = 210,000) | HEK293 SMN2-luciferase splicing reporter, luminescence, 30-36 h; also: nearly all actives have a fitted effect of over 55% in size
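qHTS luciferase splicing reporter: luminescence rises when SMN2 exon 7 is included in transfected HEK293 cells. Compound exposure lasted 30-36 h at 37C, with 4.5 mM final sodium butyrate as control, followed by a ONE-Glo read.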
Of the large screens only hits and unclear results are named; the others gave an inactive call. Calls follow the shape of the dose curve; as a rule, active = well fitted curve in the direction sought with a large enough effect; inconclusive = small, poorly fitted or top-dose-only effect, or another doubt; inactive = no such curve, though single readings can be large; an effect the other way counts as inactive or inconclusive.

CCOc1cc(C(=O)CCC(=O)OCC(=O)Nc2ccc(C)c(S(=O)(=O)N(C)C)c2)ccc1O	FLuc counter 19µM
CNS(=O)(=O)c1cc(-c2nnc(Nc3ccc(NC(C)=O)cc3)c3ccccc23)ccc1C	FLuc counter inconclusive (no result: SMN2 splice enh)
Nc1nc2ccc([N+](=O)[O-])cc2s1	none (no result: Rab9 prom act, FLuc counter, ELG1 genotoxic, NPC1 promoter act)
S=C(NCc1ccc2c(c1)OCO2)Nc1ccc(-c2nc3ccccc3[nH]2)cc1	FLuc counter inconclusive
COc1cc(/C=N/NC(=O)c2ccc(F)cc2)ccc1OC(=O)c1ccco1	FLuc counter inconclusive
C#CC(C)(C)NS(=O)(=O)c1cc(-c2nnc(Nc3ccc(C)cc3)c3ccccc23)ccc1C	FLuc counter 2.7µM (no result: Rab9 prom act, ELG1 genotoxic, NPC1 promoter act)
COCc1nn2c(N)c(-c3ccccc3)cnc2c1-c1ccccc1	Rab9 prom act 2.82µM, FLuc counter 0.849µM, ELG1 genotoxic inconclusive, NPC1 promoter act 2.82µM (no result: SMN2 splice enh)
O=C1CCCc2nc(N3CCN(C(=O)c4ccco4)CC3)ncc21	Rab9 prom act 2.5µM, FLuc counter 27µM, ELG1 genotoxic 21µM, NPC1 promoter act 4µM (no result: SMN2 splice enh)
Cc1cc(C(=O)Nc2ccccc2C(=O)O)c(C)o1	FLuc counter 23.9µM (no result: SMN2 splice enh)
COc1ccc(-c2oc3ncn4nc(COc5ccccc5C)nc4c3c2-c2ccc(OC)cc2)cc1	none (no result: Rab9 prom act, ELG1 genotoxic, NPC1 promoter act)
CC(C)Oc1ccc(C(=O)N2CC(=O)Nc3ccc(F)cc3C2c2ccc(F)cc2)cc1 (stereo unspecified)	none (no result: Rab9 prom act, ELG1 genotoxic, NPC1 promoter act)
CS(=O)(=O)c1ccc2nc(NC(=O)c3cccs3)sc2c1	Rab9 prom act 0.398µM, FLuc counter 0.675µM, ELG1 genotoxic 0.92µM, NPC1 promoter act 0.398µM, SMN2 splice enh 2.24µM
O=C1c2cccc3cccc(c23)C(=O)N1CC1CCCO1 (stereo unspecified)	none
CCc1ccc(-c2cn3nc(-c4ccccc4)cnc3n2)cc1	Rab9 prom act 2µM, NPC1 promoter act inconclusive (no result: SMN2 splice enh)
O=C(O)c1ccc(NC(=O)c2ccc3c(c2)C(=O)N(CC2CCCO2)C3=O)cc1 (stereo unspecified)	FLuc counter inconclusive (no result: SMN2 splice enh)
CCc1cccc(C)c1NS(=O)(=O)c1c(C(=O)N2CCC(C)CC2)c(C)n(C)c1C	none (no result: Rab9 prom act, ELG1 genotoxic, NPC1 promoter act, SMN2 splice enh)
O=C(CN1C(=O)c2ccccc2S1(=O)=O)NCc1ccccc1Cl	none
CCOc1cc(/C=C/c2ccc3cccc([N+](=O)[O-])c3n2)ccc1O	FLuc counter inconclusive
O=C(Nc1ccc(O)cc1)c1c(O)c2c([nH]c1=O)CCCC2	Rab9 prom act 0.56µM, FLuc counter 6µM, ELG1 genotoxic inconclusive, NPC1 promoter act 1.3µM, SMN2 splice enh 11µM
CCCOc1ccc(C(=O)Nc2cc(-c3nc4ccccc4[nH]3)ccc2C)cc1	FLuc counter inconclusive (no result: Rab9 prom act, ELG1 genotoxic, NPC1 promoter act)
Cn1nc(C(=O)Nc2ccc3c(c2)OCCO3)cc1C(=O)O	FLuc counter 9.53µM
CSc1ccc(N=Nc2c(C)[nH]n(C)c2=O)cc1	FLuc counter 19µM, ELG1 genotoxic inconclusive (no result: SMN2 splice enh)
COc1cccc(C(=O)Nc2cc(NC(=O)c3cccs3)ccc2C)c1OC	FLuc counter 21µM (no result: SMN2 splice enh)
Clc1ccc(OCc2cc(-c3ccccc3)no2)cc1Cl	FLuc counter inconclusive
CCOc1ccc(NC(=O)N2CC3CCCN3c3ccccc32)cc1 (stereo unspecified)	none (no result: Rab9 prom act, ELG1 genotoxic, NPC1 promoter act, SMN2 splice enh)
Cc1ccc(CCNS(=O)(=O)c2ccc3c(c2)CCN3C(=O)CCC(=O)O)cc1	none (no result: Rab9 prom act, ELG1 genotoxic, NPC1 promoter act)
C=C[C@@H](C)[C@](C)(O)c1ccccc1	none (no result: Rab9 prom act, FLuc counter, ELG1 genotoxic, NPC1 promoter act)
C/C=C/c1ccc(OCCn2nnc3ccccc32)c(OC)c1	Rab9 prom act inconclusive, FLuc counter 17µM, ELG1 genotoxic inconclusive (no result: SMN2 splice enh)
O=C(OCc1cnc(Cl)s1)c1ccccc1Cl	FLuc counter inconclusive
O=C(c1ccc(Cl)cc1)N1CCn2c1nc1ccccc12	Rab9 prom act inconclusive, FLuc counter inconclusive, SMN2 splice enh inconclusive
COc1cc(/C=N/Nc2cccc3cccnc23)cc(OC)c1O	Rab9 prom act inconclusive, FLuc counter 2.7µM, SMN2 splice enh inconclusive
COCCCNC(=S)Nc1ccc(C)cc1	FLuc counter inconclusive (no result: SMN2 splice enh)
O=C(NCc1nc2ccccc2[nH]1)C1CCCCC1	none
O=C1N/C(=N/N=C/c2ccc(O)cc2)SC1Cc1ccccc1 (stereo unspecified)	FLuc counter 2.4µM (no result: SMN2 splice enh)
N/C(=N\OC(=O)c1ccc2ccccc2c1)c1ccccc1Cl	Rab9 prom act 4µM, FLuc counter 1.9µM, ELG1 genotoxic 23µM, NPC1 promoter act 3.2µM (no result: SMN2 splice enh)
CCOc1cc(Br)c(COc2ccc(C)nc2[N+](=O)[O-])cc1OCC	none (no result: SMN2 splice enh)
CCCCN1CC(c2nc3ccccc3n2CCCCOc2cc(C)ccc2C)CC1=O (stereo unspecified)	none (no result: Rab9 prom act, ELG1 genotoxic, NPC1 promoter act, SMN2 splice enh)
Cc1cccnc1NC(=S)NCCc1ccccc1	Rab9 prom act inconclusive, FLuc counter 16.9µM, ELG1 genotoxic inconclusive, SMN2 splice enh inconclusive
CCc1ccc(Nc2cnn(-c3nc4ccccc4s3)c(=O)c2Cl)cc1	Rab9 prom act inconclusive, FLuc counter 12µM, SMN2 splice enh inconclusive
COc1cccc(CNc2cnc3ccccc3c2)c1O	Rab9 prom act 1.8µM, FLuc counter 2.4µM, ELG1 genotoxic 12µM, NPC1 promoter act 1.6µM, SMN2 splice enh 3.5µM
N#C/C(=N\Nc1ccc(Cl)cc1)C(=N)N1CCCCCC1	Rab9 prom act 0.32µM, FLuc counter 0.95µM, ELG1 genotoxic 1.8µM, NPC1 promoter act 0.4µM, SMN2 splice enh 3.5µM
Cc1noc(C)c1C(=O)Nc1nc2ccccc2s1	Rab9 prom act inconclusive, FLuc counter 16.9µM, ELG1 genotoxic inconclusive (no result: SMN2 splice enh)
CCCn1c(CCC(=O)Nc2cc(C(=O)OC)cc(C(=O)OC)c2)nc2cccnc21	none (no result: Rab9 prom act, ELG1 genotoxic, NPC1 promoter act)
Cc1cccc(NC(=S)c2nc3ccccc3s2)c1	Rab9 prom act inconclusive, FLuc counter 3.01µM, ELG1 genotoxic inconclusive, NPC1 promoter act inconclusive, SMN2 splice enh 17.8µM

Screening results deposited in PubChem by National Center for Advancing Translational Sciences (NCATS).
